SENP7 inh: inhibitors of human SENP7 protease | 330,000 compounds, 1.5% hits | inhibition, % at 5 µM | Q9BQF6 | AID 434973 | recombinant SENP7, Z-RLRGG-aminoluciferin luminescence, 40 min;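 active = inhibition above about 50% at the single test dose, limit read from the data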;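 also: plate controls were DMSO with enzyme for no effect and no enzyme buffer wells for full effect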
Target sequence (Q9BQF6 706-1050 limits assumed): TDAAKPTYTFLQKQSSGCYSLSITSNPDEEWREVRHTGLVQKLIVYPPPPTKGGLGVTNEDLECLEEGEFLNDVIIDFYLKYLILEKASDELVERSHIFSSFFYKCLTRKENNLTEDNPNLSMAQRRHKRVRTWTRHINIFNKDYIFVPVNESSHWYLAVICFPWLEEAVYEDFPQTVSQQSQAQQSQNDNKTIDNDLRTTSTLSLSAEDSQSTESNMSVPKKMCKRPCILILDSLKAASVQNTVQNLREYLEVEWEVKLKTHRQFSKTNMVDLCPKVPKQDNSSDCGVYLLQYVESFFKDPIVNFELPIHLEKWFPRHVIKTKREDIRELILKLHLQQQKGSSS
SENP6 block: inhibitors of human SENP6 protease. 330,000 compounds, 1.8% hits. AID 2599. inhibition, % at 10 µM. Recombinant SENP6 catalytic domain, aminoluciferin luminescence. Q9GZR1;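 active = inhibition above about 50% at the single tested dose, limit read from the data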;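 also: plate controls were DMSO wells with enzyme for no effect and DMSO wells lacking enzyme for full effect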
Platelet DG rel: modulates dense granule release in human platelets | human platelet-rich plasma, SFLLRN dense granule ATP release, luminescence | inhibition, %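 (compounds screened at 7.5 µM in platelet-rich plasma)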 | 300,000 compounds, 0.22% hits | AID 1663;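 active = mean replicate score, as percent of positive control, at or above 50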
SENP8 block-1: inhibitors of human SENP8 protease; Q96LD8; purified SENP8, Z-RLRGG-aminoluciferin cleavage, luminescence; inhibition, % at 10 µM; 330,000 compounds, 1.2% hits; AID 2540; in the data active = inhibition above about 50%
SENP8 block-2: inhibitors of human SENP8 protease; Q96LD8; recombinant SENP8, Nedd8 substrate fluorescence; inhibition, % at 20 µM; 360,000 compounds, 0.64% hits; in the data active = inhibition mostly above about 40%, no sharp cut-off; inactive = mostly below about 27%
SENP8 conf: confirmation of human SENP8 protease inhibitors; shares compounds with SENP7 inh; Recombinant SENP8, Z-RLRGG-aminoluciferin luminescence, 60 min; inhibition, % at 12.5 µM; 6,200 compounds, 40% hits;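 active = mean inhibition across replicates above about 50%, limit read from the data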
SENP6 confirm: human SENP6 inhibition, confirmed; recombinant SENP6, Z-RLRGG-aminoluciferin luminescence; AID 488915; inhibition, % at 12.5 µM; shares compounds with SENP7 inh; 6,200 compounds, 58% hits
SENP7 conf: confirmation of human SENP7 protease inhibitors; shares compounds with SENP7 inh; recombinant SENP7, Z-RLRGG-aminoluciferin luminescence, 40 min; inhibition, % at 12.5 µM; 6,200 compounds, 69% hits
Casp3 select: selectivity test for SENP inhibitors: human caspase-3 inhibition; inhibition, % at 12.5 µM; 6,200 compounds, 60% hits; AID 488918; purified caspase-3, Z-DEVD-aminoluciferin luminescence, 60 min; shares compounds with SENP7 inh;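 active = mean inhibition above about 50%, limit read from the data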;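 also: plate controls were enzyme with DMSO for no effect and wells without caspase-3 for full effect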
Target sequence (P42574 28-227 limits assumed): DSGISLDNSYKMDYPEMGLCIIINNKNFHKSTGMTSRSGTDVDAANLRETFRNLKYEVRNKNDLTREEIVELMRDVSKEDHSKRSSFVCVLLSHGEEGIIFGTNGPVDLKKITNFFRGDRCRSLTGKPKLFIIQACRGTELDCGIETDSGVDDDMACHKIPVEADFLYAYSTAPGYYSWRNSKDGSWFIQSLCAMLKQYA
Luc interf: counter-screen for SENP inhibitors: luminescence interference | shares compounds with SENP7 inh | Pre-incubated SENP8/Z-RLRGG-aminoluciferin, luciferase luminescence interference | inhibition, % at 12.5 µM | 6,200 compounds, 39% hits;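 active = mean inhibition above about 50% when retested at one dose, limit read from the data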;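 also: plate controls were DMSO wells with completed reaction for no effect and substrate without enzyme for full effect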
Active calls of the source: *; x = no result shown. An excerpt weighted towards active compounds, which were near 2.4% of everything screened.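 The calls were made as follows, unless noted: active = mean inhibition above about 50% in the one-dose retest (limit read from the data); inactive = the rest.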

SMILES	SENP7 inh	SENP6 block	Platelet DG rel	SENP8 block-1	SENP8 block-2	SENP8 conf	SENP6 confirm	SENP7 conf	Casp3 select	Luc interf
Cc1cc(C(F)(F)F)c(C#N)c(SCC(=O)Nc2nc3ccccc3s2)n1	91*	80*	6	89*	19	20	16	12	20	2
O=C(Nc1ccc(C(=O)N2CCCCC2)cc1)c1cccs1	60*	66*	10	47	10	48	47	78*	83*	59*
CN(C)c1oc(-c2cccs2)nc1C#N	2	-10	-1	1	-462	x	x	x	x	x
Cc1nn(-c2ccccc2)c(Cl)c1/C=N/Nc1nc2ccccc2n1C	65*	43	2	54*	5	-8	49	93*	68*	36
Cc1csc(NC(=O)Nc2cccc(Cl)c2)n1	6	8	1	-13	17	x	x	x	x	x
O=S(=O)(c1ccccc1S(=O)(=O)N1CCCCC1)N1CCCCC1	-3	6	0	9	12	x	x	x	x	x
Cc1ccc(S(=O)(=O)NC2CCCC2)cc1C	-8	-6	x	-2	25	x	x	x	x	x
O=C(COC(=O)C1CC1)Nc1ccc(S(=O)(=O)N2CCOCC2)cc1	10	-15	x	1	3	x	x	x	x	x
C=CCC[C@@H](CCCCC)OC(=O)/C=C/[C@@H](O)[C@H](O)C[C@@H](O)CC=C	x	x	x	x	26	x	x	x	x	x
COc1ccc(OC)c(S(=O)(=O)N2CCC(C(=O)N3CCCCCC3)CC2)c1	-5	-31	-2	-6	5	x	x	x	x	x
c1cncc(-c2nc(-c3ccc4c(c3)OCCO4)cs2)c1	83*	79*	4	80*	-97	3	81*	97*	72*	80*
O=C(Nc1ccncc1)c1ccc2c(c1)OCCO2	-5	4	31	-9	11	x	x	x	x	x
CC(=O)Nc1ccc(NC2=C/C(=N/S(=O)(=O)c3cccs3)c3ccccc3C2=O)cc1	54*	93*	6	79*	69*	90*	96*	85*	51*	2
NC(=O)c1ccccc1NC(=O)Nc1cccc(Cl)c1	92*	61*	10	82*	-162	86*	87*	99*	82*	89*
O=C(O)c1ccc(Nc2cnc3ccccc3n2)cc1	97*	93*	26	88*	-70	92*	92*	100*	97*	87*
Cc1cccc(/C(N)=N/OC(=O)c2ccncc2)c1	92*	89*	1	75*	17	79*	84*	96*	92*	80*
Cn1c(=NC(=O)c2ccc(S(=O)(=O)N3CCCc4ccccc43)cc2)sc2cc(S(C)(=O)=O)ccc21	5	7	-11	9	-86	x	x	x	x	x
COCCCNc1nc2ccccc2nc1NS(=O)(=O)c1ccc(C)cc1C	4	-30	-9	-4	-372	x	x	x	x	x
CCOc1ccc(NC(=O)c2cccc(NC(=O)c3ccccc3)c2)cc1	6	-8	15	-8	-3	x	x	x	x	x
c1cc2c3c(cccc3c1)C(N1CCCCCC1)=N2	8	4	6	3	-77	x	x	x	x	x
CCOC(=O)Cc1csc(NC(=O)c2c(C)noc2C)n1	-1	-5	1	-1	-10	x	x	x	x	x
Clc1ccc2nc3c4ccccc4cnn3c2c1	98*	99*	19	95*	-356	94*	94*	101*	92*	24
c1cnc2nc(-c3ccc4c(c3)OCO4)cn2c1	-7	-9	6	-27	-412	x	x	x	x	x
Cc1ccc(-n2nnc(-c3cnc4ccccc4c3)n2)cc1	79*	34	-1	26	-5	13	17	25	46	12
Cc1nc(NC(=O)C2CC2)sc1C(=O)N1CCCCC1	2	-5	-3	6	5	x	x	x	x	x
SMILES	SENP7 inh	SENP6 block	Platelet DG rel	SENP8 block-1	SENP8 block-2	SENP8 conf	SENP6 confirm	SENP7 conf	Casp3 select	Luc interf
CS(=O)(=O)c1ccc2nc(NC(=O)c3ccc(=O)[nH]c3)sc2c1	-2	-10	4	-10	-299	x	x	x	x	x
Cc1ccc(NC(=O)Nc2cccs2)nc1	-10	-13	-4	-20	19	x	x	x	x	x
CCc1ccc(/C=C2\SC(=S)N(CCCC(=O)Nc3ccc(C(=O)O)cc3)C2=O)cc1	83*	92*	1	94*	19	93*	97*	98*	77*	55*
C[C@H](NC(=O)c1cc2cc(Cl)ccc2n1C)C(=O)N1CCC[C@H]1C(=O)O	10	-16	5	-11	13	x	x	x	x	x
Cc1csc2nc(CSc3nc4ccccc4o3)c(Br)n12	-1	56*	-1	16	14	29	30	55*	20	12
Cc1cccc(NC(=O)CN2C(=O)S/C(=C\c3ccc(O)c([N+](=O)[O-])c3)C2=O)c1	-3	51*	13	27	26	13	4	17	24	15
O=C(/C=C/c1ccccc1O)c1ccc(Cl)cc1	-4	67*	6	40	11	48	55*	8	12	56*
COCCN1C(=O)Cc2c1nc(N)c1c(N)nc(N3CCN(c4ccc(F)cc4)CC3)c(C#N)c21	12	-2	-3	-3	-453	x	x	x	x	x
CC1(C)NC(=O)N(CC(=O)N2CCN(S(=O)(=O)c3ccccc3C(F)(F)F)CC2)C1=O	6	1	x	4	15	x	x	x	x	x
O=C(Nc1ccccn1)c1ccc(Br)s1	65*	67*	3	38	8	66*	63*	88*	76*	67*
COc1ccccc1C(=O)Nc1nc2ccc(S(C)(=O)=O)cc2s1	13	-20	-5	-14	-87	x	x	x	x	x
C=CCNC(=O)c1c(Br)cnn1-c1ccc(C)cc1	2	-4	-1	12	14	x	x	x	x	x
O=c1[nH]c(/C=C/c2ccc(Br)cc2)nc2ccccc12	89*	22	6	31	-242	18	21	15	21	-2
COc1cc(/C=N/NC(=O)c2cncc(Br)c2)cc([N+](=O)[O-])c1O	72*	83*	-2	66*	28	84*	80*	96*	84*	61*
O/N=C/c1ccc(OCc2ccccc2)c(Cl)c1	59*	86*	1	64*	7	8	72*	90*	41	76*
O=C(COC(=O)/C=C/c1cccc(F)c1)NC(=O)NC1CCCC1	1	0	x	4	7	x	x	x	x	x

Compound activity as filed in PubChem.
